# From paper PMC7862700, “An all-to-all approach to the identification of sequence-specific readers for epigenetic DNA modifications on cytosine”
# Tests used:
# Experiment in all cases: DAPPL (digital affinity profiling via proximity ligation, sequencing); 10 mM Tris-HCl pH 7.5, 50 mM NaCl, 1 mM DTT, 4% glycerol, room temperature, 30 min; GST-TFs on glutathione beads, 16-mer random dsDNA library, 0.1% formaldehyde crosslink after washing; high values mean tight binding
# FEV = biological target: T1, FEV (Homo sapiens, UniProt Q99581 1-238); details: protein: recombinant; tags: N-terminal GST; dsDNA, one strand shown
# T1 sequence: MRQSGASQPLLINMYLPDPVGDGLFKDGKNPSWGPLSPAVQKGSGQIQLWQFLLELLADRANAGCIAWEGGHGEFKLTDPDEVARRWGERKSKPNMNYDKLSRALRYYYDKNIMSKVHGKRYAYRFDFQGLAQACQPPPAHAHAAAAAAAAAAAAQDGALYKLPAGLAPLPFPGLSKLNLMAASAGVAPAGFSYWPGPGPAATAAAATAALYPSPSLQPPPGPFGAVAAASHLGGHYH
# Summary of the method: (§1)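 The binding signal reported is, for every hexamer, its read frequency for a factor over its read frequency for the tag-only sample. Reads came from pools of yeast-expressed, GST-fused human transcription factors on glutathione beads, barcoded with DNA and mixed with that sample, which were incubated with 200 nmole of a random double-stranded 16-mer DNA library in Tris/NaCl/DTT/glycerol buffer at room temperature for 30 min. After washing, the pools were crosslinked with 0.1% formaldehyde, proximity-ligated with BsaI/T4 ligase for 1 h at 37 °C, PCR-amplified and sequenced on an Illumina NextSeq500.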
# ETV5 = ETV5 (Homo sapiens, UniProt P41161 1-510); details: protein: recombinant; tags: N-terminal GST; dsDNA, one strand shown
# Sequence of ETV5 (P41161 whole entry): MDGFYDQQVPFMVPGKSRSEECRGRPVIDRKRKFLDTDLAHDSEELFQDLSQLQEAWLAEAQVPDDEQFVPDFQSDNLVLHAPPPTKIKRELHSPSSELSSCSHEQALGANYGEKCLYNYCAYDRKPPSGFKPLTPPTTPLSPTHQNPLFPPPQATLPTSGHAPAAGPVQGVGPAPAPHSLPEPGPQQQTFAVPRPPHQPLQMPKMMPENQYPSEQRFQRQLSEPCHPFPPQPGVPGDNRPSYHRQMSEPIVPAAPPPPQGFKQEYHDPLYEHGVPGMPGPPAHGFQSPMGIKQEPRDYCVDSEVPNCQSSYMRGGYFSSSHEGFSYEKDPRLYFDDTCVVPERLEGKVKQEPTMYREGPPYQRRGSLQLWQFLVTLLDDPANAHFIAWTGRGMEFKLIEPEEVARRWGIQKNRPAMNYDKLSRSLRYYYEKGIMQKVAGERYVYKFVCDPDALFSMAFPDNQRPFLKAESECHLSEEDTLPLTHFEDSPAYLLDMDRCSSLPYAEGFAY
# Summary of the method: as §1
# HSF1 = HSF1 (Homo sapiens, UniProt Q00613 1-529); details: protein: recombinant; tags: N-terminal GST; chain copies: 3; dsDNA, one strand shown
# Sequence of HSF1 (Q00613 whole entry): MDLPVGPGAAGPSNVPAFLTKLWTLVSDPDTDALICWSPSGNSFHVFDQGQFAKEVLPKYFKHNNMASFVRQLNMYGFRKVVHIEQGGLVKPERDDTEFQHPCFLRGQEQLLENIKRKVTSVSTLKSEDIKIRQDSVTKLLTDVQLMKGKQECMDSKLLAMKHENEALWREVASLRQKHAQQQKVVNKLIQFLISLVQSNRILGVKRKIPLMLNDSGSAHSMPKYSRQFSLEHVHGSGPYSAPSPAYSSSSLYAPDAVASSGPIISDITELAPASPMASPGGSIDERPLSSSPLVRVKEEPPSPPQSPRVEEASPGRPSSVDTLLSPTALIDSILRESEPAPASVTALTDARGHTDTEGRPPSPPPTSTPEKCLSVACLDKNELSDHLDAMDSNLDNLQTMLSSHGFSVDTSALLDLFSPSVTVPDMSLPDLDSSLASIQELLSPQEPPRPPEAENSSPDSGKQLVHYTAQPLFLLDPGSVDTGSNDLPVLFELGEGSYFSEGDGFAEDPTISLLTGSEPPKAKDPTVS
# Summary of the method: as §1
# SPIC = biological target: T2, SPIC (Homo sapiens, UniProt Q8N5J4 1-248); details: protein: recombinant; tags: N-terminal GST; dsDNA, one strand shown
# T2 sequence: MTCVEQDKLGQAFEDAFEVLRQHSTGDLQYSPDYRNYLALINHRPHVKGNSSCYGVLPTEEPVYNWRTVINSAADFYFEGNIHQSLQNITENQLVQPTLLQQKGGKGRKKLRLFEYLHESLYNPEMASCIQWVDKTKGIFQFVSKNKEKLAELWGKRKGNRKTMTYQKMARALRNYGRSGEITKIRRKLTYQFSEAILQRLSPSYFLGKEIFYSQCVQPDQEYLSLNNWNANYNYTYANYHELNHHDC
# Summary of the method: as §1
# ELF4 = ELF4 (Homo sapiens, UniProt Q99607 1-663); details: protein: recombinant; tags: N-terminal GST; dsDNA, one strand shown
# Sequence of ELF4 (Q99607 whole entry): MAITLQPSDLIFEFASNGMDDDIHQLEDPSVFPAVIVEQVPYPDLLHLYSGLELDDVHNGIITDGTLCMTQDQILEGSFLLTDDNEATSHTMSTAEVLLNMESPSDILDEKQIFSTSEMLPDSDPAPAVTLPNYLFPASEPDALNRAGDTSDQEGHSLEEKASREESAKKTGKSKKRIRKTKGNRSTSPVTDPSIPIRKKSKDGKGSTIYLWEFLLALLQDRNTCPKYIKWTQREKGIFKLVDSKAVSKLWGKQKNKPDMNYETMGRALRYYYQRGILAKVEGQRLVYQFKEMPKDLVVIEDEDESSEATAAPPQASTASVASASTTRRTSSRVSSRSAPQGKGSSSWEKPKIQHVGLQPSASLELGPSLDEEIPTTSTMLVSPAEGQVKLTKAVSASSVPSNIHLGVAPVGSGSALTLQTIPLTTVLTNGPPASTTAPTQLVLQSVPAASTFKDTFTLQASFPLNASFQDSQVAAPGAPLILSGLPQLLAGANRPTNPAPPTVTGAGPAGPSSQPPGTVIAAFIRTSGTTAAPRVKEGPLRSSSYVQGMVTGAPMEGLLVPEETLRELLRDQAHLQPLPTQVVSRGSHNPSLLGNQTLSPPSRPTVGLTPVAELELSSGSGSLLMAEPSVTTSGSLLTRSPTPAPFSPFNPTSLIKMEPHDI
# Summary of the method: as §1
# ELK4 = biological target: T3, ELK4 (Homo sapiens, UniProt P28324-2 1-405); details: protein: recombinant; tags: N-terminal GST; dsDNA, one strand shown
# T3 sequence: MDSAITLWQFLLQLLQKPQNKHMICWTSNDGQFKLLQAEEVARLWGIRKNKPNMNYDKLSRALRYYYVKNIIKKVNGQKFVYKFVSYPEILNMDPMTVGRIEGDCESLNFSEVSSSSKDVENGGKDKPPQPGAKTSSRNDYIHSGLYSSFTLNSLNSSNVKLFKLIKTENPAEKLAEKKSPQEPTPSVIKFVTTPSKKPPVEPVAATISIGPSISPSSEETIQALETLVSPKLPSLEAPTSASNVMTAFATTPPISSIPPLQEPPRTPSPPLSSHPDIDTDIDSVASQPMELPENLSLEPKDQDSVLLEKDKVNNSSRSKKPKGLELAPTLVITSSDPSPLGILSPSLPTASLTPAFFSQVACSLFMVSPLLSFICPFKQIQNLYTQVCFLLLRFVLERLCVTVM
# Summary of the method: as §1
# ETV2 = biological target: T4, ETV2 (Homo sapiens, UniProt O00321 1-342); details: protein: recombinant; tags: N-terminal GST; dsDNA, one strand shown
# T4 sequence: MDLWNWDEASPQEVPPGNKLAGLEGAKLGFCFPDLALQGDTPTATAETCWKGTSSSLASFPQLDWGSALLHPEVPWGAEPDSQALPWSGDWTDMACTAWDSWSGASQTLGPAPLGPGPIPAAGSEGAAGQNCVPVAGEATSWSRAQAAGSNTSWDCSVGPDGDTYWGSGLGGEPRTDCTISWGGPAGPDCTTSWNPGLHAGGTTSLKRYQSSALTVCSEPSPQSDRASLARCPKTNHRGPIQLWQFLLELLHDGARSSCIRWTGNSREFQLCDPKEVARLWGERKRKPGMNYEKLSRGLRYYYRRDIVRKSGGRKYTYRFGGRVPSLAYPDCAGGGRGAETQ
# Summary of the method: as §1
# ELF3 = biological target: T5, ELF3 (Homo sapiens, UniProt P78545 1-371); details: protein: recombinant; tags: N-terminal GST; dsDNA, one strand shown
# T5 sequence: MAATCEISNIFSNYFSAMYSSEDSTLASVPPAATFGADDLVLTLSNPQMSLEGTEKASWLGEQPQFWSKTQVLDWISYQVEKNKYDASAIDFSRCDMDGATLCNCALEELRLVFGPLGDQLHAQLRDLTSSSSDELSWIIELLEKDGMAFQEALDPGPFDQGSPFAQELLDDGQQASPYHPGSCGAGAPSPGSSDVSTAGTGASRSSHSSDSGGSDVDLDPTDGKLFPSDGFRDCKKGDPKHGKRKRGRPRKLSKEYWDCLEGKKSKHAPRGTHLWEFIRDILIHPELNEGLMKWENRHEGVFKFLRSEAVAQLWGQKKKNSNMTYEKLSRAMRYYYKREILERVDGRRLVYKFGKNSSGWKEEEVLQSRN
# Summary of the method: as §1
# CRX = CRX (Homo sapiens, UniProt O43186 1-299); details: protein: recombinant; tags: N-terminal GST; dsDNA, one strand shown
# Sequence of CRX (O43186 whole entry): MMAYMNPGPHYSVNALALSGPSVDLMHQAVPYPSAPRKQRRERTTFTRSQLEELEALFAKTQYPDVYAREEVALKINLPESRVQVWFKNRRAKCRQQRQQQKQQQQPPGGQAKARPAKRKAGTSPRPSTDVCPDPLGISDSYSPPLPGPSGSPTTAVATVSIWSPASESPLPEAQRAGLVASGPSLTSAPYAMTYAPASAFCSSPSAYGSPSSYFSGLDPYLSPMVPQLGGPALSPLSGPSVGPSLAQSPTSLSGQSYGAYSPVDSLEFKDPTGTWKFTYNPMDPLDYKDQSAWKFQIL
# Summary of the method: as §1
# ETV1 = ETV1 (Homo sapiens, UniProt P50549 1-477); details: protein: recombinant; tags: N-terminal GST; dsDNA, one strand shown
# Sequence of ETV1 (P50549 whole entry): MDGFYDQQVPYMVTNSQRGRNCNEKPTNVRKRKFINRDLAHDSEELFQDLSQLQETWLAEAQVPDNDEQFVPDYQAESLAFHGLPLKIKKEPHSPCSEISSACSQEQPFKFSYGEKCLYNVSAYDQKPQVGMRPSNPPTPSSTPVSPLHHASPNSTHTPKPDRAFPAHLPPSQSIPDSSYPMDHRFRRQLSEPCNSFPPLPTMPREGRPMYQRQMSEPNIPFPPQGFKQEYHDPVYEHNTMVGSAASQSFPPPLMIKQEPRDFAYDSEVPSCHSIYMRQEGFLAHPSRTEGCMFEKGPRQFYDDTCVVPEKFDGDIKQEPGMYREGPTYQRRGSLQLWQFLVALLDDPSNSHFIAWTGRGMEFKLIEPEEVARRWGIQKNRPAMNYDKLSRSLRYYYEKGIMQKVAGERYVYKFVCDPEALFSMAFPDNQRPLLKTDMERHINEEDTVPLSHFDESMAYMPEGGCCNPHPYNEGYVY
# Summary of the method: as §1
# ERF = biological target: T6, ERF (Homo sapiens, UniProt P50548 1-548); details: protein: recombinant; tags: N-terminal GST; dsDNA, one strand shown
# T6 sequence: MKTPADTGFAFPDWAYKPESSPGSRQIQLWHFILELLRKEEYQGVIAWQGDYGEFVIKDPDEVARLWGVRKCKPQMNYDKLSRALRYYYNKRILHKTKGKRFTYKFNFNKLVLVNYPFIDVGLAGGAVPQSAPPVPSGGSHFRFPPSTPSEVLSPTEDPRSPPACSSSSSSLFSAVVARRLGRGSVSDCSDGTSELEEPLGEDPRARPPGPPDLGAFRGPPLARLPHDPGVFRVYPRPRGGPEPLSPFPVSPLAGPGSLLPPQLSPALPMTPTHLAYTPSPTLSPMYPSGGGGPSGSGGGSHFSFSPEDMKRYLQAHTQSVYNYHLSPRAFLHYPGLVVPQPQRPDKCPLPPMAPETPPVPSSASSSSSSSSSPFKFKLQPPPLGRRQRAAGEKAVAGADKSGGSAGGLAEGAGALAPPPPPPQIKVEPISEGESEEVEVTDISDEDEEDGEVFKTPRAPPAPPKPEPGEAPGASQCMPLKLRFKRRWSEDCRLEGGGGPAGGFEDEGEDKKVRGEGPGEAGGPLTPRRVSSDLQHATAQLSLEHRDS
# Summary of the method: as §1
# ETV3L = biological target: T7, ETV3L (Homo sapiens, UniProt Q6ZN32 1-361); details: protein: recombinant; tags: N-terminal GST; dsDNA, one strand shown
# T7 sequence: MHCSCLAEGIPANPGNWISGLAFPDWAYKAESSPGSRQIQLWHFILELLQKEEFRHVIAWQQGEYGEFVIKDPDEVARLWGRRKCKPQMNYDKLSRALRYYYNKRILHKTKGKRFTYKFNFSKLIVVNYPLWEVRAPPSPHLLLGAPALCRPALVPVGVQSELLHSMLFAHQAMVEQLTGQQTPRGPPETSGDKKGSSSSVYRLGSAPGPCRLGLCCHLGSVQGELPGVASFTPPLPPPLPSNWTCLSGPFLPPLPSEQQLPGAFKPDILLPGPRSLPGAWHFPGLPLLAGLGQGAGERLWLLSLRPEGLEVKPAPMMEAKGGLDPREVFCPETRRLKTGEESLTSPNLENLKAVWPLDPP
# Summary of the method: as §1
# ETS2 = biological target: T8, ETS2 (Homo sapiens, UniProt P15036 1-469); details: protein: recombinant; tags: N-terminal GST; dsDNA, one strand shown
# T8 sequence: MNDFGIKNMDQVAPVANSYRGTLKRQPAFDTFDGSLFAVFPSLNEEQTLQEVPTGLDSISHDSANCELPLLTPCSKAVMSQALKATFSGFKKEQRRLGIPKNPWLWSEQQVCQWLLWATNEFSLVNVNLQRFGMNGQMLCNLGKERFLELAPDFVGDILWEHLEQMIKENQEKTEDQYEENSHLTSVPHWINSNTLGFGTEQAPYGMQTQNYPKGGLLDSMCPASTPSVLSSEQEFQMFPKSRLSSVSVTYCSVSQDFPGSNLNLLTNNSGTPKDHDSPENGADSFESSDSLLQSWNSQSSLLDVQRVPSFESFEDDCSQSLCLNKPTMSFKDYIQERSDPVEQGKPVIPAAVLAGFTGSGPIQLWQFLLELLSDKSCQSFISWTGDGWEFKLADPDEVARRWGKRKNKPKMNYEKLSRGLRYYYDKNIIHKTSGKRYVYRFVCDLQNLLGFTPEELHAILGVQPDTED
# Summary of the method: as §1
# SPDEF = biological target: T9, SPDEF (Homo sapiens, UniProt O95238 1-335); details: protein: recombinant; tags: N-terminal GST; dsDNA, one strand shown
# T9 sequence: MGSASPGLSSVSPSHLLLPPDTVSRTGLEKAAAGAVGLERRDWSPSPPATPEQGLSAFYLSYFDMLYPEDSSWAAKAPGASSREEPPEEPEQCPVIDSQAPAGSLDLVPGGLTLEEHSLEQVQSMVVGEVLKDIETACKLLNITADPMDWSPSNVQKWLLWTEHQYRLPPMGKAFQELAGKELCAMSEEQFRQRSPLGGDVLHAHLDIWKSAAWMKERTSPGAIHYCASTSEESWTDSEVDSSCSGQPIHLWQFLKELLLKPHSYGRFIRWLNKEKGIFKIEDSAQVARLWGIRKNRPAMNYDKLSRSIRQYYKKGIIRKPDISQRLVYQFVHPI
# Summary of the method: as §1
# ETV7 = biological target: T10, ETV7 (Homo sapiens, UniProt Q9Y603 1-341); details: protein: recombinant; tags: N-terminal GST; dsDNA, one strand shown
# T10 sequence: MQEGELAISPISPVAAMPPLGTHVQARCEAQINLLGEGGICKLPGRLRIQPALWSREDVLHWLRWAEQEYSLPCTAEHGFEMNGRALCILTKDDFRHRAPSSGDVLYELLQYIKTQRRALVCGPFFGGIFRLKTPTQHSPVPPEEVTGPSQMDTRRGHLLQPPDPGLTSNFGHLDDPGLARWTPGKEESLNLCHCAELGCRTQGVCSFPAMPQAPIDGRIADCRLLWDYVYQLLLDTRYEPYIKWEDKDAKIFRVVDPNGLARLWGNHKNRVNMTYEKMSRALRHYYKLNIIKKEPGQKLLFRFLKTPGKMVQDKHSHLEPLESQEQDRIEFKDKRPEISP
# Summary of the method: as §1
# ELF5 = biological target: T11, ELF5 (Homo sapiens, UniProt Q9UKW6-2 1-255); details: protein: recombinant; tags: N-terminal GST; dsDNA, one strand shown
# T11 sequence: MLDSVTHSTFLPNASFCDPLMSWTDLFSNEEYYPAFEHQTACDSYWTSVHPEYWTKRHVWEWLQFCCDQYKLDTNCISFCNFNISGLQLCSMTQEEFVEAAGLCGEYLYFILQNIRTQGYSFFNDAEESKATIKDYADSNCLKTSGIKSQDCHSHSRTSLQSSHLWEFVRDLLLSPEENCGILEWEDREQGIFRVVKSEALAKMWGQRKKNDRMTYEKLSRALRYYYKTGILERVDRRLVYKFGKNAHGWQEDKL
# Summary of the method: as §1
# ETV3 = biological target: T12, ETV3 (Homo sapiens, UniProt P41162-2 1-143); details: protein: recombinant; tags: N-terminal GST; dsDNA, one strand shown
# T12 sequence: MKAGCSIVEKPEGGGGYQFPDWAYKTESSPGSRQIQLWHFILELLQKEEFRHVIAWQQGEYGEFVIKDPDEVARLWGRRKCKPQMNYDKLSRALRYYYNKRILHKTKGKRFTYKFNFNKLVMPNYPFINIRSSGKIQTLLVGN
# Summary of the method: as §1
# ETV6 = ETV6 (Homo sapiens, UniProt P41212 1-452); details: protein: recombinant; tags: N-terminal GST; dsDNA, one strand shown
# Sequence of ETV6 (P41212 whole entry): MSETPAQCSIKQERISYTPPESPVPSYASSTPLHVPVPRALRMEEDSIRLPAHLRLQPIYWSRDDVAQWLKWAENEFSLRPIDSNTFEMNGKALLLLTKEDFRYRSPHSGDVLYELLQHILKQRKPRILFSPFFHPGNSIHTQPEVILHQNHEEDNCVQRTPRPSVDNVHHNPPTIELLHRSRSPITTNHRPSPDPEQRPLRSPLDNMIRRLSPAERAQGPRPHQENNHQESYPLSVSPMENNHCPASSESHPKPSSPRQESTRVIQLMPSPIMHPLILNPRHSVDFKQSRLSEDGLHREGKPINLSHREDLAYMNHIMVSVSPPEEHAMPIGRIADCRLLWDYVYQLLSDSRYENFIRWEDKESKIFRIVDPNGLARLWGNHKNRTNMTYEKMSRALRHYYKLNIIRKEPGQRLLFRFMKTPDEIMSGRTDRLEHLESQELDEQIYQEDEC
# Summary of the method: as §1
sequence,measurement,setting,value
TATGCG,binding signal,FEV,"1.26 fold enrichment (6-mer frequency, TF over GST control)"
same,binding signal,ETV5,"1.29 fold enrichment (6-mer frequency, TF over GST control)"
same,binding signal,HSF1,"1.23 fold enrichment (6-mer frequency, TF over GST control)"
same,binding signal,SPIC,"1.63 fold enrichment (6-mer frequency, TF over GST control)"
same,binding signal,ELF4,"1.35 fold enrichment (6-mer frequency, TF over GST control)"
same,binding signal,ELK4,"1.44 fold enrichment (6-mer frequency, TF over GST control)"
same,binding signal,ETV2,"1.45 fold enrichment (6-mer frequency, TF over GST control)"
same,binding signal,ELF3,"1.19 fold enrichment (6-mer frequency, TF over GST control)"
same,binding signal,CRX,"1.4 fold enrichment (6-mer frequency, TF over GST control)"
same,binding signal,ETV1,"1.35 fold enrichment (6-mer frequency, TF over GST control)"
same,binding signal,ERF,"1.23 fold enrichment (6-mer frequency, TF over GST control)"
same,binding signal,ETV3L,"1.39 fold enrichment (6-mer frequency, TF over GST control)"
same,binding signal,ETS2,"1.43 fold enrichment (6-mer frequency, TF over GST control)"
same,binding signal,SPDEF,"1.36 fold enrichment (6-mer frequency, TF over GST control)"
same,binding signal,ETV7,"1.51 fold enrichment (6-mer frequency, TF over GST control)"
same,binding signal,ELF5,"1.32 fold enrichment (6-mer frequency, TF over GST control)"
same,binding signal,ETV3,"1.58 fold enrichment (6-mer frequency, TF over GST control)"
same,binding signal,ETV6,"1.22 fold enrichment (6-mer frequency, TF over GST control)"
